Screening data (PubChem BioAssay)
FMDV antiviral: foot and mouth disease virus antiviral activity; Potency, µM (highest dose often 57.9 µM), without a hit: at the highest dose activity change, negative = inhibition, most hits filed as inhibitors; FMDV antiviral cell-based qHTS; 410,000 compounds, 1.2% hits; calls by dose curve; tested in HEK293T cells; note: read-out not given here; potency is the fitted concentration of half-maximal effect; % is set by controls: 0 for no effect and ±100 for the full control effect; nearly all actives have a fitted effect of over 45% in size
HCMV inh: inhibitors of human cytomegalovirus; AID 1259415; 410,000 compounds, 4.5% hits; activity change, negative = inhibition, % at 57.5 µM; HFF cells, HCMV-luciferase reporter, 72 h; active compounds read low; in the data active = activity change below about -60%; inconclusive = no clear call, values can overlap the other calls; inactive = above about -39%; note: % is set by controls: 0 for no effect and ±100 for the full control effect
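Steps: HFFs plated, 16 h 37C; compounds added; HCMV-luciferase added to MOI 1 PFU/cell; 72 h 37C; OneGlo reagent, 5 min room temperature; luminescence read, normalized to controls.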
HCV inhibitor: blocks hepatitis C virus. 340,000 compounds, 3.4% hits. Potency, µM (highest dose often 41.8 µM), without a hit: at the highest dose activity change, negative = inhibition, most hits filed as inhibitors. AID 651820. Huh7.5.1 HCVcc-Cre infection, luciferase reporter, 44 h; active = well fitted inhibition curve with a large enough effect; inconclusive = small, poorly fitted or top-dose-only effect, or another doubt; inactive = no such curve, though single readings can be large or run the other way; note: potency is the fitted concentration of half-maximal effect; % is set by controls: 0 for no effect and ±100 for the full control effect
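HCVcc-Cre virus at an moi near 0.5 was added right after compound to cells cultured 4 h from seeding (1,000 cells/well). Luciferase activity was determined 44 h later, 15 min after substrate addition at RT.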
SARS PLpro yeast: blocks SARS-CoV papain-like protease in a yeast assay; S. cerevisiae expressing SARS-CoV PLpro, growth rescue; Potency, µM (top dose mostly 32.9 µM), for the others: top-dose activity, positive = growth rescue, usual class: activators; 330,000 compounds, 0.19% hits; calls by dose curve; note: potency is the fitted concentration of half-maximal effect; 0% is about no effect; nearly all actives have a fitted effect of over 55% in size
LASV entry inh: blocks Lassa virus binding to or entry into cells; Potency, µM (top dose mostly 37.9 µM), inactives show top-dose activity change, negative = inhibition, usual class: inhibitors; 300,000 compounds, 1.2% hits; Lassa virus pseudotype entry inhibition, cell reporter; AID 540256; calls by dose curve; tested in HEK293 cells; note: potency is the fitted concentration of half-maximal effect; % is set by controls: 0 for no effect and ±100 for the full control effect; nearly all actives have a fitted effect of over 50% in size
MARV entry inh: Marburg virus entry inhibition. Potency, µM (highest dose often 37.8 µM), for the others: at the top dose activity change, negative = inhibition, most hits filed as inhibitors. Marburg virus pseudotyped entry inhibition, cell reporter. 300,000 compounds, 1.8% hits; calls by dose curve; tested in HEK293 cells; note: potency is the fitted concentration of half-maximal effect; % is set by controls: 0 for no effect and ±100 for the full control effect
* marks the source's active call; other numbers are inactive results; ? = inconclusive; / = no result shown; [ ] = another dose, or the depositor's remark. This is a sample that favours compounds with a hit; in the whole collection about 8% have one here.

SMILES | FMDV antiviral | HCMV inh | HCV inhibitor | SARS PLpro yeast | LASV entry inh | MARV entry inh
S=C1NCN(CCc2ccccc2)CN1Cc1ccccc1 | -17% | -62* | -24% | 0% | / | -1%
CCCc1c(Cc2cccc(F)c2)ncn1CCc1ccccc1OC | / | -61* | / | / | / | /
CCN(CC(=O)Nc1ccc(NC(C)=O)cc1)C(=O)c1cccc(-n2cccc2)c1 | 0% | / | 10% | -1% | ? | -5%
COc1ccc(OC)c(C2=NO[C@@](CC(=O)O)(C(=O)Nc3ccc4c(c3)OCCO4)C2)c1 | -11% | -100* | -6% | 2% | 16%[46.1 µM] | 0%[46.1 µM]
CCOC(=O)N1CCC(NS(=O)(=O)c2ccc3c(c2)OCC(=O)N3)CC1 | 37% | 19 | -9% | -1% | 9% | 21%
Clc1cccc(Nc2nccc3[nH]c(-c4ccncc4)nc23)c1 | / | -5 | / | / | / | /
Cc1[nH]c2ccccc2c1C(=O)COC(=O)c1ccccc1O | 5% | 10 | 11µM* | -8% | -9% | 3%
Cc1oc2c(c(C)cc3oc(=O)c(CC(=O)NCc4ccc(F)cc4)c(C)c32)c1C | -1% | -25 | / | / | 4%[46.1 µM] | -2%[46.1 µM]
CCOc1ccc(N(CC(=O)NCC2CCCO2)C(=O)CCC(=O)Nc2nccs2)cc1 (stereo not drawn) | -14% | -26 | 22µM* | 0% | ? | 0%
O=C(CSc1nnc(CNC(=O)C23CC4CC(CC(C4)C2)C3)n1-c1ccccc1)Nc1ccc(F)cc1 | ? | 63 | ? | -3% | -26% | ?
COc1cccc(CNC(=O)c2nn(-c3ccc(C)cc3)c(=O)c3c2c2ccccc2n3C)c1 | -7% | 28 | / | / | 7%[46.1 µM] | -3%[46.1 µM]
Cc1cc(C(=O)c2ccccc2)c(NC(=O)CN2CCOCC2)s1 | -9% | -6 | -3% | / | / | /
O=C1OCC2=C1C(c1ccc(F)cc1)c1cc3c(cc1N2)OCO3 (stereo not drawn) | ? | -93* | ? | -1% | ? | ?
CCOC(=O)c1nn(-c2ccc(OC)cc2)c(=O)c2c(N)scc12 | -22% | -9 | -23% | -3% | ? | 1%
COc1ccc(C(=O)C2CCCN(Cc3cc(C)c(O)c(C)c3)C2)c(OC)c1 (stereo not drawn) | -24% | 10 | ? | 11% | 1% | -51%
CN(C(=O)c1ccc2c(c1)N(Cc1ccccc1F)C(=O)c1ccccc1S2)C1CCCCC1 | -17% | ? | / | / | -6%[46.1 µM] | /
CCOC(=O)N1CCC(NS(=O)(=O)c2cc(Br)cc3c2N(C(=O)CC)CC3)CC1 | -12% | -105* | -27% | -1% | ? | ?
Cc1cc(NC(=S)N(Cc2ccc(Br)cc2)Cc2ccc(C(=O)O)cc2)ccc1Cl | ? | 14 | 10% | -28% | ? | -6%[14.2 µM]
CCc1ccc(C2=C(C)C(N3CCC(C(=O)NCCc4ccco4)CC3)=NS2(=O)=O)cc1 | -1% | -62* | / | / | 0%[46.1 µM] | /
C=CC[C@H](CC(=O)N(CCO)Cc1ccccc1)C(=O)N[C@@H](COC(=O)[C@H](CC=C)CC(=O)OC(C)(C)C)Cc1c[nH]c2ccccc12 | ? | 53 | ? | 2% | / | /
CC(=O)c1ccc(F)c(-c2cc(C)cc3c2OC(CNC(=O)c2ccnn2C)C3)c1 (stereo not drawn) | -10% | / | / | / | / | /
Cc1cccc(N2CCN(C(=O)C3CCN(S(=O)(=O)c4cccc5cccnc45)CC3)CC2C)c1 (stereo not drawn) | ? | 29 | ? | 9% | / | 1%
CCc1nc(N(CC)CC)c2oc3ccccc3c2n1 | ? | -28 | ? | 0% | -9% | -18%
COc1cc(OC)c(NS(=O)(=O)c2ccc3c(c2)CCCN3C(C)=O)cc1Cl | 24% | -34 | / | / | 2%[46.1 µM] | /
CCCCOc1ccc(C(=O)Nc2ccc3c(c2)CCCN3C(=O)c2cccs2)cc1 | 25µM* | -87* | / | / | ? | /
SMILES | FMDV antiviral | HCMV inh | HCV inhibitor | SARS PLpro yeast | LASV entry inh | MARV entry inh
Cc1ccc(C(=O)Nc2cccc([N+](=O)[O-])c2)cc1S(=O)(=O)Nc1ccc(NC(=O)c2ccccc2)cc1 | 27% | -74* | 10µM* | -6% | ? | ?
O=C1C=CC(=NN=C(c2ccccc2)c2ccccc2)C=C1 | 3% | -80* | / | / | / | /
CCOC(=O)Cn1c(CN(C)Cc2ccccc2)nc2c1c(=O)n(C)c(=O)n2C | 14µM* | -8 | ? | / | 1% | -11%
NC1(C#Cc2ccc3c(=O)c4ccccc4sc3c2)CCCCC1 | -19% | 26 | -8% | 4% | / | /
O=[N+]([O-])c1ccc(-n2nnnc2-c2ccccc2)c([N+](=O)[O-])c1 | 32µM* | -98* | 35µM* | -24% | ? | 15µM*
CCCN1CNC(=S)N(Cc2ccccc2)C1 | -10% | -5 | 23% | 8% | -1% | 2%
COc1ccc(CCNC(=O)C2(C)CCC(=O)N2CCC(C)C)cc1OC (stereo not drawn) | -6% | -100* | -3% | -16% | / | /
Cc1cccc(OCc2nc3c4c(ncn3n2)-c2ccccc2CC42CCCC2)c1 | -26% | -32 | 5% | 10% | 5% | 29%
CCc1ccc(OC(=O)Cc2ccc(OC)c(S(=O)(=O)N3CCOCC3)c2)cc1 | -4% | -98* | 10% | -2% | / | /
Cc1ccc(NC(=O)Cc2c(O)c3ccccc3[nH]c2=O)c(C)c1 | 12% | -15 | 5% | 0% | 21% | -1%
COc1ccc(NC(=O)C(C)N2c3cccc4cccc(c34)S2(=O)=O)cc1OC (stereo not drawn) | / | -80* | 6.3µM* | 15% | -3% | ?
S=C(NCCc1ccccc1)NCCN1CCOCC1 | 16% | 39 | 24% | 6% | ? | ?
COc1ccccc1N1CCN(C(=O)c2ccc(-c3ccc(Cl)cc3)o2)CC1 | -21% | -12 | 3.2µM* | -12% | / | /
O=C(c1ccc(Cl)cc1)C1CCCN(Cc2cccn2-c2ccccn2)C1 (stereo not drawn) | -7% | -33 | -28% | 0% | ? | 4µM*
O=C1/C(=C/c2ccccc2)SC(=S)N1CC(=O)N1CCCCC1c1cccnc1 (stereo not drawn) | ? | -90* | ? | -55% | / | /
CCOc1ccc2nc(NC(=S)N(C)C)sc2c1 | -3% | 15 | ? | -10% | -27% | -29%
COc1ccc(C(=O)N2CCC[C@@]3(CCN(C)C3)C2)cc1 | -3% | / | / | / | / | /
c1ccc(-c2[nH]ncc2-c2ccnc3ccccc23)nc1 | -10% | / | / | / | / | /
COc1ccc(N(C(=O)c2cccc(C)c2)S(=O)(=O)c2ccc3c(c2)n(C)c(=O)n3C)cc1 | 0.028µM* | 14 | / | / | ? | -27%[46.1 µM]
CCN(CC)C(=O)CSc1nnc2nnc3cc(C)ccc3n12 | -18% | -67* | 4% | 2% | 3%[46.1 µM] | -13%[46.1 µM]
CC(C)[C@@H](OCc1ccccc1)[C@H](C)C=NOC[C@@H](O)[C@H]1O[C@@H]2OC(C)(C)O[C@H]2[C@@H]1O | / | / | / | / | 0%[14.3 µM] | -5%[14.2 µM]
CC(C)(C)c1ccc(Oc2ccc(NC(=O)c3cccs3)cn2)cc1 | 13µM* | ? | ? | -4% | ? | 13µM*
COc1ccc(C(CCNCc2ccc(N(C)C)cc2)c2ccccc2OC)cc1 (stereo not drawn) | ? | -22 | ? | -2% | 16µM* | ?
COc1ccccc1C1CN(Cc2cccc3c2OCO3)Cc2ccccc2O1 (stereo not drawn) | 4% | / | / | / | / | /
COc1ccc(C(=O)c2sc(Nc3cccc(OC)c3)c(C(=O)Nc3cccc(C)c3C)c2N)cc1 | -10% | -70* | -24% | 7% | ? | 21µM*
